These results are taken from PubChem BioAssay (NCI).

Structures are written as SMILES. About 83,000 compounds went through this panel and 20% of them were active in at least one assay; those are over-represented in the sample as a whole.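 96-well plates, one dose, 48 hours. Percent growth reported; active if below 10.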 A number with no mark means an inactive call. Calls of active or inactive are those of the source.

The subject of the experiment is BT-549 breast. Nature of the experiment: NCI-60 one-dose screen, 48 h (100 = growth as untreated, 0 = no growth, -100 = all killed). The settings on record: 10 µM unless noted.
As to `COc1cc(Cn2c(SCCC(=O)Nc3ccc(F)cc3)nc3ccccc3c2=O)cc(OC)c1OC`, the growth is 92.6%.
Under `O=C(O)c1cn(C2CC2)c2cc(N3CCN(S(=O)(=O)c4ccc(Cl)c(Cl)c4)CC3)c(F)cc2c1=O` stands -4.65% (active); under `COc1cc(NCCCN=C(N)NC(N)=NC(C)C)c2ncccc2c1`, 65.1%.
Under `O=C(O)c1cccc([N+](=O)[O-])c1/C=C/c1ccccc1` stands 106%; under `NC(CC(N)C(=O)O)C(=O)O` (centres undefined), 105%.
Under `O=C(O)c1ccc(-n2c(=O)c3ccccc3c3ccccc3c2=O)cc1` stands 107%; under `COc1cc(Cn2c(SCC(=O)Nc3ccc(Cl)cc3)nc3ccccc3c2=O)cc(OC)c1OC`, 75.1%; under `CN(C)c1ncc(-c2ccc(C(F)(F)F)cc2)c(NC2CCCCCC2)n1`, 90.3%.
Consider `Nc1c(C(=O)Nc2ccccc2)sc2nc3c(cc12)CCCCC3`, for which the growth was 48.8%.
With `CCn1cc(C(=O)O)c(=O)c2cc(F)c(N3CCN(S(=O)(=O)c4c(C)cc(C)cc4C)CC3)cc21`, the growth was 73.7%.
Under `CCn1cc(C(=O)O)c(=O)c2cc(F)c(N3CCN(S(=O)(=O)c4ccc(Cl)cc4Cl)CC3)cc21` stands -4.59% (active); under `CCCC(C(=O)OCC)C(C)OC(=O)OCC` (centres undefined), 115%.
Under `NC(=O)NC(=O)/C=C/C(=O)OCCCl` stands 106%; under `Cc1ccc(C2=NN(c3ccc(S(=O)(=O)NC(=O)NCc4ccccc4)cc3)C(c3ccc(N(C)C)cc3)C2)c(C)c1` (centres undefined), 40.9%.
With `COc1ccc(-c2cn[nH]c2-c2cc(OC)c3c(c2)OCO3)cc1`, the growth was 59.3%.
Under `CCCCCCCCCCCCNC(=S)N/N=C/c1ccc(Cl)c(Cl)c1` stands 120%.
Turning to `Oc1ccc(Cl)cc1-c1cc(-c2ccc(Cl)cc2)n[nH]1`, the growth is 84%.
Under `COc1cc(NC(=O)CSc2nc3ccc(C)cc3c(=O)n2-c2ccccc2)cc(OC)c1OC` stands 79.8%; under `Clc1nc(-c2cccnc2)nc2sc3c(c12)CCCCCC3`, 99.8%; under `CCCCCCCCCCCCCCCCC(Br)C(=O)O` (centres undefined), 122%.
Regarding `CCCCCC(=O)OCc1ccccc1`, the growth was 84.5%.
Under `COc1ccc(S(=O)(=O)N2CCN(c3cc4c(cc3F)c(=O)c(C(=O)O)cn4C3CC3)CC2)c(OC)c1` stands 95%; under `COc1ccccc1CNCCCN1C(=O)c2ccc3c4c(ccc(c24)C1=O)C(=O)N(CCCNCCCCNCCCCN)C3=O`, 102%.
Take `Cc1cc(C)c(S(=O)(=O)N2CCN(c3cc4c(cc3F)c(=O)c(C(=O)O)cn4C3CC3)CC2)c(C)c1`: the growth is 77.3%.
Under `COc1ccc(NC(=O)CSc2nc3ccccc3c(=O)n2-c2ccccc2C(F)(F)F)c(OC)c1OC` stands 99.8%; under `CNC(C)=O`, 76.3%.
`COc1ccc(NC(=O)CSc2nc3ccc(Cl)cc3c(=O)n2-c2ccccc2C(F)(F)F)c(OC)c1OC`: the growth is 72.8%.
Under `O=S(=O)(O)CCl` stands 100%.
Consider `COc1ccc(OC)c(C(=O)c2oc3ccc(Br)cc3c2N)c1`, for which the growth was 27.8%.
Under `COc1cc(NCCN=C(N)NC(N)=NC(C)C)c2ncccc2c1` stands 52.4%; under `CC(=O)Nc1nc(C(=O)N2N=C(C)/C(=C/c3cccs3)C2=O)cs1`, 97%; under `CC(C)[C@H](CO)Nc1nc(Nc2ccc(C(=O)NCCNS(=O)(=O)c3cccc4c(N(C)C)cccc34)c(Cl)c2)c2ncn(C(C)C)c2n1`, -37.9% (active).
With `CCn1cc(C(=O)O)c(=O)c2cc(F)c(N3CCN(S(=O)(=O)c4cccc5ccccc45)CC3)cc21`, the growth was -4.35% (active).
Under `O=C1Nc2ccc(Br)cc2C1=N/C=c1\[nH]c(=O)/c(=C/c2ccc(Cl)cc2)s1` stands 99.8%.
